Among the data in PubChem BioAssay AID2073 (Sanford-Burnham Center for Chemical Genomics, 2009) are inhibition values, retold here.

Among all 290,000 compounds or so, about 570 (0.2%) were called active. Not shown: some 1% with an inconclusive outcome. The sample holds actives, similar compounds and a random draw of the others, so the mix is not that of the screen. Rule as the data show it: active = inhibition mostly above about 51% (no sharp cut-off); inconclusive = no clear call, values can overlap the other calls; inactive = mostly below about 53%.

For this assay, the target named is Voltage-dependent N-type calcium channel subunit alpha-1B (Homo sapiens) (UniProt Q00975). Kind of assay: inhibitors of Mint1-CaV2.2 protein interaction, biochemical, HTRF (AID 2073). As to conditions: at 20 µM, stronger effect = higher value. In general terms: TR-FRET usually uses a lanthanide donor and a delayed reading to cut background.
[1] abbreviates: measured here: average of repeat tests.

Chain of Voltage-dependent N-type calcium channel subunit alpha-1B (Homo sapiens) (Q00975 whole entry, looked up): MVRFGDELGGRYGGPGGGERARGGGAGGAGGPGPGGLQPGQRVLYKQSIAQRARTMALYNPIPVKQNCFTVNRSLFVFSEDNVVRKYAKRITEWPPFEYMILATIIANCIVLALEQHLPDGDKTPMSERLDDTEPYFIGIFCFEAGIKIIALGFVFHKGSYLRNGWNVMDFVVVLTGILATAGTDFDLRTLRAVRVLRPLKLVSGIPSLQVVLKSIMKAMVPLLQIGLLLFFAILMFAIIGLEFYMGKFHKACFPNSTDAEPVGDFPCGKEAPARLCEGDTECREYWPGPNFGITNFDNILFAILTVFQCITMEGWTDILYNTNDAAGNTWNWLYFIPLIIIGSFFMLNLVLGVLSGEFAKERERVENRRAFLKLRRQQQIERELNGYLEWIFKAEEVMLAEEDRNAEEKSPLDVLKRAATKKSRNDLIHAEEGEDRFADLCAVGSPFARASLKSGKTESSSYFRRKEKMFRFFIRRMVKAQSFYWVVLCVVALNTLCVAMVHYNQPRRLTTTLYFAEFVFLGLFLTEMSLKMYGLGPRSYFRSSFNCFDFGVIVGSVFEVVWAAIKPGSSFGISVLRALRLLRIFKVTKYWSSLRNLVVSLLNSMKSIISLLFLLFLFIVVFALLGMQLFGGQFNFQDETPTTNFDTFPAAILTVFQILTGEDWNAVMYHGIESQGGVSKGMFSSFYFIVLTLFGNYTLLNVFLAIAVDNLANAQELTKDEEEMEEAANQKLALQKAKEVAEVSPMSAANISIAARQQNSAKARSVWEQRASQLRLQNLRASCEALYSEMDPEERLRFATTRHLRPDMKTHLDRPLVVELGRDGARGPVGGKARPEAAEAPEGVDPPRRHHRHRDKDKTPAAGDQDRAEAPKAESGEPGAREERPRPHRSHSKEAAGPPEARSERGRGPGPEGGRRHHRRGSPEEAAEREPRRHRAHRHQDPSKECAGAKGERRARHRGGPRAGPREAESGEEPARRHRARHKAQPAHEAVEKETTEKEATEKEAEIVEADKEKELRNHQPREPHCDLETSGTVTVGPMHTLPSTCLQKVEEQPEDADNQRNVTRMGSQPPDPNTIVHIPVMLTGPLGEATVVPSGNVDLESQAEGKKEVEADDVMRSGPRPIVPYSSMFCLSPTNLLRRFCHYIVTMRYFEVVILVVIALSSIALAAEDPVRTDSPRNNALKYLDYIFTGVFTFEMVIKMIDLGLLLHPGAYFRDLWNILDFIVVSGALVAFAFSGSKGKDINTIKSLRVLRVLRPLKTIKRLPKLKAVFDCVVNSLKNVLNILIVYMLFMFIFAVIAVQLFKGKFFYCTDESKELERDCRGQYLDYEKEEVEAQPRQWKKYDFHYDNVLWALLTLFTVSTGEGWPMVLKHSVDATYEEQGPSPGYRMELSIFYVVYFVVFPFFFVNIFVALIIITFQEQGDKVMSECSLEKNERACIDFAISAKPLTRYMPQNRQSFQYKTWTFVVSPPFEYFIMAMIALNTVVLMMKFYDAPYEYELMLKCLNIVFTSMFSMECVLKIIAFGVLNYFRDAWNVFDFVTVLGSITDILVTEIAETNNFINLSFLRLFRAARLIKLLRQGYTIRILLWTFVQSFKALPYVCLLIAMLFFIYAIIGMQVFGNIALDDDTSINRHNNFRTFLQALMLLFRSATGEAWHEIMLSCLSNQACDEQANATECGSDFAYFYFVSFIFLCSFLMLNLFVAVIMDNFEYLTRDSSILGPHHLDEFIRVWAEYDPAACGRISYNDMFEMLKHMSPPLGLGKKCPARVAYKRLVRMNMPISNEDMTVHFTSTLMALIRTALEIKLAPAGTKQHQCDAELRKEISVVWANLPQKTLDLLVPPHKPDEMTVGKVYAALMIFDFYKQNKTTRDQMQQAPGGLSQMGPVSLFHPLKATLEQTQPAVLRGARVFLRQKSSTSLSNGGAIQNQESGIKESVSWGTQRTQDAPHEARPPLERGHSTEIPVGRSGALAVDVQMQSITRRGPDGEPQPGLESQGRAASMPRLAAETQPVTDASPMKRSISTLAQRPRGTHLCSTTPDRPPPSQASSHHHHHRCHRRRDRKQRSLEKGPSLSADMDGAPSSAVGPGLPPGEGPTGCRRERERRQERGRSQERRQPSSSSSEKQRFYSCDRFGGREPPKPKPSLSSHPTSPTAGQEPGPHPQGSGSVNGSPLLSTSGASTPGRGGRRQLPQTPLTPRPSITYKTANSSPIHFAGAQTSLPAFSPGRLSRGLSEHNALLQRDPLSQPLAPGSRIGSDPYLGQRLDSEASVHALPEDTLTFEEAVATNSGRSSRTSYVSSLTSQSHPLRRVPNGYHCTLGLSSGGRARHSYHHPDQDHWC

The term inhibition denotes the relative decrease from the control value, in per cent. Take `COc1ccc(-c2ccc(C(=O)O)o2)c([N+](=O)[O-])c1`: the inhibition was 59.6% (active). On to `COc1ccc(OC)c(C2CC(=O)N3CN(c4cccc(Cl)c4)CSC3=C2C#N)c1` (configuration not stated), for which the inhibition is 37.5% (inactive). Regarding `O=C(Nc1ccc2c(c1)OCO2)C1CC(=O)N(c2cccc(Cl)c2)C1` (configuration not stated), the inhibition is -1.9% (inactive). `CCOc1ccc(N2C(=O)CC(S/C(N)=N/N=C/c3cccs3)C2=O)cc1` (configuration not stated): the inhibition was 10.6% (inactive). `Cc1ccc(-n2nnnc2SCc2nc3sc(C)c(C)c3c(=O)[nH]2)cc1`: the inhibition was 12% (inactive). Regarding `COc1ccc(CCNC(=O)C(CC(C)C)NC(N)=O)cc1` (configuration not stated), the inhibition is 4.9% (inactive). Still for that read-out and setting: for `CCOc1ccc2nc(NS(=O)(=O)c3ccc(NC(C)=O)cc3)sc2c1` the value was -0.1% (inactive); for `O=C1NC(=Nc2ccc(Cl)cc2)/C(=C/c2ccco2)S1`, 55.3% (active); for `CC1CCN(C(=O)c2ccc3c(c2NCCO)C(=O)c2ccccc2C3=O)CC1`, -7.6% (inactive).

In the case of `Clc1ccc2nnnc(-c3ccccc3)c2c1`, the inhibition was 8.1% (inactive). Take `COc1ccc(C(=O)/C=C/C(=O)N(CC(=O)NC2CCCCC2)Cc2ccccc2)c(O)c1`: the inhibition is 64.1% (active). Regarding `Cc1nn(CC(=O)N2CCC(N3CCCCC3)CC2)c(=O)c2c1sc1ccccc12`, the inhibition is 16.1% (inactive). In the case of `CS(=O)(=O)N(CC(=O)N1CCCC1)Cc1ccc(Cl)c(Cl)c1`, the inhibition is 9.7% (inactive). With `COc1ccc(N(CC(=O)NCc2ccco2)S(C)(=O)=O)cc1`, the inhibition was 2.6% (inactive). Consider `Cc1nnc(NC(=O)Nc2cccc(Cl)c2)s1`, for which the inhibition was -1.9% (inactive). With `C#CCOCCOCCOCCNc1nc(N2CCN(C(=O)[C@H](Cc3cc4ccccc4[nH]3)n3cc([C@@H](N)Cc4ccc(O)cc4)nn3)CC2)nc(N2CCN(C(=O)[C@H](Cc3cc4ccccc4[nH]3)n3cc([C@@H](N)CC(C)C)nn3)CC2)n1`, the inhibition was 51.5% (active). The same measure, in the same setting: with `COc1ccc(NC(=O)Nc2nnc(-c3ccncc3)s2)cc1` the figure was 3.4% (inactive); with `COc1ccc(N2C(=O)N(Cc3cccc(F)c3)c3ccccc3S2(=O)=O)cc1`, 55.6% (active); with `CN(C)c1cccc(C(=O)OCC(=O)NC2CCCC2)c1`, 2.1% (inactive). On to `COC(=O)C1=C(C)N(CCCC(=O)O)C(=O)NC1c1ccc(-c2ccccc2)cc1` (configuration not stated), for which the inhibition is -4.2% (inactive). On the same count and under the same terms, with `CC1CN(S(=O)(=O)c2ccccc2)C(C)CN1S(=O)(=O)c1ccccc1` (configuration not stated) the figure was 2.3% (inactive); with `O=C1CC(c2ccco2)Cc2nc(Nc3nc(-c4ccccc4)c4ccccc4n3)ncc21` (configuration not stated), 52.4% (active). Same read-out and setting: for `CN1CCN(S(=O)(=O)c2ccc(Cl)cc2)CC1` the value was 5.7% (inactive); for `O=C(NCCCN1CCOCC1)c1sc2cc([N+](=O)[O-])ccc2c1Cl`, 67.7% (active). Turning to `C=CCN1C(=O)N/C(=C/c2ccc(N3CCOCC3)o2)C1=O`, the inhibition is 55.4% (inactive). In addition, the inhibition under setting [1] was found to be 7.9%. Consider `C=CCN=C(NC#N)SCC(=O)NCc1ccccc1`, for which the inhibition was 2.2% (inactive).

As for `O=C(O)c1ccc(Cl)c2c1C1C=CCC1C(c1ccccn1)N2` (configuration not stated), the inhibition was 23.7% (inactive). Consider `O=C(NCc1cccnc1)NC(=O)c1ccc(Cl)cc1`, for which the inhibition was -3% (inactive). For the compound `COc1ccc(N2CSC3=C(C#N)C(c4ccc(OC)c(OC)c4)CC(=O)N3C2)c(OC)c1` (configuration not stated), the inhibition was 91.4% (active).

As to `Cc1cccc(/C=N/N2CCN(c3ccccc3)CC2)c1`, the inhibition was -12.6% (inactive). Turning to `N#CC1(C#N)[C@@H](C(=O)C23CC4CC(CC(C4)C2)C3)C12CCOCC2`, the inhibition was 0% (inactive). Same read-out and setting: with `O=C(COC(=O)c1cnccn1)Nc1ccc(Cl)cc1` the figure was 3.8% (inactive); with `CSc1nc(N(CCO)CCO)c2sc3nc(-c4ccco4)c4c(c3c2n1)CCC4`, 72.4% (active). Consider `Cc1ccc(N=C2CSC(=O)N2)cc1`, for which the inhibition was -2.7% (inactive).

As to `COc1ccc(C2CC(=O)N3CN(Cc4ccco4)CSC3=C2C#N)cc1` (configuration not stated), the inhibition is 76.3% (inactive). Also, the inhibition under setting [1] came out at 19.2%.

In the case of `Cc1ccc(NC(=O)c2cc(N3C(=O)C=CC3=O)ccc2N2CCOCC2)cc1Cl`, the inhibition is -7.4% (inactive).

For the compound `O=S(=O)(Nc1ccncc1)c1cc(Cl)c(Cl)cc1Cl`, the inhibition is 12.2% (inactive). As for `COC(=O)N/N=C/c1cc(N=Nc2ccccc2)ccc1O`, the inhibition is 23.6% (inactive). Take `COc1ccc(OC)c(N=c2ssnc2Cl)c1`: the inhibition is 27.6% (inactive). As to `O=C(O)c1cccc(NC(=O)c2ccc3c(c2)C(=O)N(c2cccc([N+](=O)[O-])c2)C3=O)c1`, the inhibition is 26.4% (inactive).

Take `CCCCCCC(=O)N(O)C1CC(=O)N(c2ccccc2)C1=O` (configuration not stated): the inhibition is 65.6% (active).

As for `COc1ccc(C(=O)/C=C/C(=O)N(CC(=O)NC2CCCCC2)Cc2ccccc2OC)c(O)c1`, the inhibition was 11.5% (inactive).

Consider `CCCC(=O)N(Cc1cc(=O)[nH]c2ccccc12)c1ccc(C)cc1`, for which the inhibition was 14.9% (inactive). On the same count and under the same terms, with `CSc1nc(N2CCN(c3ccccc3)CC2)cc(N2CCN(c3ccccc3)CC2)n1` the figure was 18.7% (inactive); with `COc1ccc(/C=C(/CC(=O)Nc2ccccc2)c2nc3ccccc3s2)cc1`, 13% (inactive); with `CC(/C=N/NC(=O)c1cc(-c2ccccc2)nc2ccccc12)=C\c1ccco1`, 52.6% (active). Consider `COc1cc(/C=C/c2ccc3cccc(O)c3n2)ccc1O`, for which the inhibition is 21.1% (inactive). As to `O=c1cc(O)c2sc(Nc3ccc(F)c(Cl)c3)nc2[nH]1`, the inhibition was 86.3% (active). The same measure, in the same setting: with `CC(=O)c1ccc(NC(=O)c2cc3nc4c(c(C(F)(F)F)n3n2)CCCC4)cc1` the figure was 33.2% (inactive). As to `CCNc1nc(-c2cc(C)n(Cc3ccco3)c2C)cs1`, the inhibition was 71.4% (inactive). Besides, under setting [1], the inhibition is -8.8%.

As for `O=C(O)C=C1CCN(c2ncc(C(F)(F)F)cc2Cl)CC1`, the inhibition was 13.7% (inactive). Same read-out and setting: with `N#Cc1c(N)sc(=S)c2c1CCN(Cc1ccccc1)C2` the figure was 52.4% (active). In the case of `Cc1cc(C2=NNC(=NC3CC3)SC2)c(C)n1Cc1ccco1`, the inhibition is 26.3% (inactive). As for `COC(=O)C1CCCN1S(=O)(=O)c1ccccc1NC(=O)c1cc(OC)c(OC)c(OC)c1` (configuration not stated), the inhibition is 12.9% (inactive). Consider `CNC(=S)/N=C(/Nc1ccccc1)c1ccccc1`, for which the inhibition is 59.9% (active).

Turning to `Cc1cc(-c2csc(NC(=O)c3ccc(C#N)cc3)n2)c(C)n1Cc1ccco1`, the inhibition was 74% (active). For the compound `CCOC(=O)C1CCN(C(=O)Nc2ccc3nc(C)c(C)nc3c2)CC1`, the inhibition was 36% (inactive). As for `CCCN1C(=O)c2cccc3c(N4CCCCC4)ccc(c23)C1=O`, the inhibition was 11.8% (inactive).

`Cc1ccc(C)c(N(C(=O)c2csnn2)C(C(=O)NC2CCCCC2)c2ccccn2)c1` (configuration not stated): the inhibition is 1.3% (inactive).

Take `Cc1cc(-c2csc(NC(=O)c3ccc(C#N)cc3)n2)c(C)n1Cc1ccccc1`: the inhibition is 31.3% (inactive). On to `O=C(N/N=C1\CCCc2ccccc21)c1cccc(Br)c1`, for which the inhibition was -12.7% (inactive).

On to `Cn1cccc1C(C#N)(CC#N)c1cccc(F)c1C#N` (configuration not stated), for which the inhibition is 14.3% (inactive). With `CCOc1ccc(NC(=O)NC(=O)N(C)S(=O)(=O)c2ccc(C)cc2)cc1`, the inhibition was 8.1% (inactive).

Regarding `CCOC(=O)c1ccc(N2C(=O)c3n[nH]c(-c4ccco4)c3C2c2cccc([N+](=O)[O-])c2)cc1` (configuration not stated), the inhibition was 27.2% (inactive). `C=C(C)CSc1[nH]c(=O)cc(C)c1C#N`: the inhibition is 1.3% (inactive). Same read-out and setting: with `COC(=O)C1=C(C)NC(C)=C(C(=O)OCC2CCCO2)C1c1cccc(Br)c1` (configuration not stated) the figure was 13.6% (inactive); with `CC(=O)c1ccc(N2CCN(C(=O)c3ccc(Cl)c(NC4=NC5CS(=O)(=O)CC5S4)c3)CC2)cc1` (configuration not stated), 3.4% (inactive); with `O=C(NCc1nnc2c(C(F)(F)F)cc(Cl)cn12)c1ccc2c(c1)OCO2`, 9% (inactive). For the compound `NC1=NC(=Nc2ccc(Br)cc2)c2ccccc21`, the inhibition is -1.5% (inactive).

With `Cn1cc([N+](=O)[O-])c(C(=O)NCc2ccco2)n1`, the inhibition is -1.5% (inactive). For `CC(=O)c1cccc(NC(=O)NNC(=O)c2ccc(-c3ccccc3)cc2)c1`, the inhibition is 22.1% (inactive). For `O=C(CN1C(=O)C2CCCCC2C1=O)N1CCN(c2ncccn2)CC1` (configuration not stated), the inhibition was 10.4% (inactive). Consider `Cc1nc2ncccn2c1-c1csc(Nc2ccc(O)cc2)n1`, for which the inhibition was 25% (inactive). On to `N/C(Cc1ccc(Cl)c(Cl)c1)=N\OC(=O)c1ccc(Br)o1`, for which the inhibition is 5.1% (inactive). Regarding `N#Cc1c(-c2ccccc2)cc(-c2ccco2)c(C#N)c1N`, the inhibition is 53.5% (active). Take `Cc1ccc(NC(=O)CCNS(=O)(=O)c2ccc3[nH]c(=O)oc3c2)c(C)c1`: the inhibition was -0.1% (inactive). `CCOC(=O)c1cc(NC(=O)CCC(=O)O)ccc1N1CCCCC1`: the inhibition was 19.3% (inactive). For `COC(=O)c1ccc(NC(=O)CCn2cccc2)cc1`, the inhibition is 3.2% (inactive). Regarding `CCCCCCCNC(=O)CC(NS(=O)(=O)c1ccc(NC(C)=O)cc1)C(C)C` (configuration not stated), the inhibition was 1.5% (inactive). For the compound `Cc1cc(C)cc(NC(=O)CCC(=O)N2CCSc3ccccc32)c1`, the inhibition is -4.1% (inactive).

Take `COc1ccc(S(=O)(=O)N2c3ccccc3OCC2C(C)(C)C)cc1` (configuration not stated): the inhibition is 50.4% (active). Still for that read-out and setting: for `CC(/C=N/NC(=O)c1cc(-c2ccc(Cl)cc2)nc2ccccc12)=C\c1ccco1` the value was 37.8% (inactive); for `CC(C)(C)c1cc(N)on1`, -7.8% (inactive); for `CCC1Oc2ccc(C)cc2N(CC(=O)N(Cc2cccnc2)Cc2ccc(C)o2)C1=O` (configuration not stated), 52.5% (active). Consider `O=C1c2ccccc2C(=O)N1c1ccc(-c2nc3ccccc3o2)cc1`, for which the inhibition is 67.9% (active).

On to `Cc1ccc2c(CN3CCN(Cc4ccccc4)CC3)cc(=O)oc2c1C`, for which the inhibition was 6.6% (inactive).

Consider `COc1cccc(C(C(=O)NC(C)(C)C)N(C(=O)CCC(=O)Nc2cc(C)on2)C(C)(C)C)c1OC` (configuration not stated), for which the inhibition was -7.6% (inactive). Take `COc1ccc(Cn2c3nc4ccccc4nc3c3c(=O)n(Cc4ccco4)c(C)nc32)cc1`: the inhibition is 18.4% (inactive).

As to `CN(C)S(=O)(=O)c1cccc(NC(=O)c2ccncc2)c1`, the inhibition was 8.6% (inactive). In the case of `O=C(OCc1cc(=O)n2c(n1)sc1ccccc12)c1cccc(O)c1`, the inhibition was 19.1% (inactive). Consider `COc1cc2c(cc1NC(=S)NC(=O)/C=C/c1ccc(OC)c(OC)c1)oc1ccccc12`, for which the inhibition was 14.5% (inactive).

With `CCCN1C2=NCCN2c2ccccc21`, the inhibition was 2.5% (inactive).

As to `O=C(CSc1nnc(SCc2ccc(Cl)cc2)s1)N/N=C/c1c[nH]c2ccccc12`, the inhibition was 50.2% (inactive). For the same compound, the inhibition under setting [1] is 42.7%.
